PubChem BioAssay AID1159580 (chemical genetic matrix, 2015)
In all, about 5,500 compounds went through this assay and about 2,000 (36%) were called active. Not shown: some 18% with an inconclusive outcome. No stated cut-off is given here; in the data, active means normalized growth mostly below about 0.91 (no sharp cut-off); inconclusive means no clear call, values can overlap the other calls; inactive means mostly above about 0.92. This is one part of the list.

Experiment: chemical genetic growth profiling, strain panel (AID 1159580);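 further: tested at 20 µM; growth read once vehicle control cultures reached saturation at 30 °C; 1 = growth at the plate median or of vehicle wells; lower values mean less growth of the strain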
Settings: S. cerevisiae deletion strains, growth OD
[1] = locus YJL187C, strain SWE1, hits give low values

Measured: normalized growth

COc1cccc(/C=C/C(=O)O)c1C(C)C
inactive: locus YAL021C, strain ccr4, hits give low values 0.952 | locus YAL026C, strain drs2, hits give low values 0.983 | locus YAL030W, strain snc1, hits give low values 0.978 | locus YBL061C, strain skt5, hits give low values 0.973 | locus YBR009C, strain hhf1, hits give low values 1.01 | locus YBR023C, strain chs3, hits give low values 0.973 | locus YBR171W, strain sec66, hits give low values 0.969 | locus YBR231C, strain swc5, hits give low values 0.976 | locus YBR279W, strain paf1, hits give low values 0.995 | locus YCL011C, strain gbp2, hits give low values 0.999 | locus YCL016C, strain dcc1, hits give low values 0.982 | locus YCL069W, strain vba3, hits give low values 0.982 | locus YCR088W, strain abp1, hits give low values 0.977 | locus YDL005C, strain med2, hits give low values 0.96 | locus YDL040C, strain nat1, hits give low values 0.988 | locus YDR001C, strain nth1, hits give low values 0.983 | locus YDR069C, strain doa4, hits give low values 0.97 | locus YDR137W, strain rgp1, hits give low values 0.992 | locus YDR159W, strain sac3, hits give low values 0.917 | locus YDR195W, strain ref2 0.96 | locus YDR297W, strain sur2, hits give low values 0.973 | locus YDR334W, strain swr1, hits give low values 0.983 | locus YDR335W, strain msn5, hits give low values 0.994 | locus YDR392W, strain spt3, hits give low values 0.961 | locus YEL003W, strain gim4, hits give low values 0.994 | locus YEL037C, strain rad23, hits give low values 0.985 | locus YEL061C, strain CIN8 (second series), hits give low values 1 | locus YER015W, strain faa2, hits give low values 0.977 | locus YER016W, strain bim1, hits give low values 0.981 | locus YER111C, strain swi4, hits give low values 0.976 | locus YER155C, strain BEM2 (second series), hits give low values 0.967 | locus YFR010W, strain ubp6, hits give low values 0.99 | locus YGL167C, strain pmr1, hits give low values 0.978 | locus YGL173C, strain kem1, hits give low values 0.991 | locus YGL227W, strain vid30, hits give low values 0.985 | locus YGL240W, strain doc1, hits give low values 0.984 | locus YGL253W, strain hxk2, hits give low values 0.98 | locus YHR013C, strain ard1, hits give low values 0.957 | locus YHR027C, strain rpn1, hits give low values 0.995 | locus YHR142W, strain chs7, hits give low values 0.996 | locus YJL092W, strain hpr5, hits give low values 0.983 | locus YJL095W, strain BCK1 (second series), hits give low values 0.974 | locus YJL115W, strain asf1, hits give low values 0.972 | locus YJL129C, strain trk1, hits give low values 0.973 | locus YJL154C, strain vps35, hits give low values 0.983 | locus YJL164C, strain tpk1, hits give low values 0.985 | locus YJL166W, strain qcr8, hits give low values 0.982 | [1] 0.998 | locus YKL160W, strain elf1, hits give low values 0.987 | locus YKR026C, strain gcn3, hits give low values 0.982 | locus YKR091W, strain srl3, hits give low values 0.999 | locus YLL001W, strain dnm1, hits give low values 0.988 | locus YLL026W, hits give low values 0.972 | locus YLL041C, strain sdh2, hits give low values 0.971 | locus YLR027C, strain aat2, hits give low values 0.989 | locus YLR221C, strain rsa3, hits give low values 0.999 | locus YLR258W, strain gsy2, hits give low values 0.986 | locus YLR262C, strain YPT6 (second series), hits give low values 1.03 | locus YLR320W, strain mms22, hits give low values 0.975 | locus YLR342W, strain FKS1, hits give low values 0.982 | locus YLR357W, strain rsc2, hits give low values 0.945 | locus YLR370C, strain arc18, hits give low values 0.993 | locus YLR384C, strain iki3, hits give low values 0.989 | locus YML120C, strain ndi1, hits give low values 0.979 | locus YMR058W, strain fet3, hits give low values 0.976 | locus YMR125W, strain sto1, hits give low values 0.988 | locus YMR129W, hits give low values 0.99 | locus YMR205C, strain PFK2, hits give low values 0.937 | locus YMR231W, strain pep5, hits give low values 0.977 | locus YNL071W, strain lat1, hits give low values 0.982 | locus YNL209W, strain ssb2, hits give low values 1.01 | locus YNL248C, strain rpa49, hits give low values 0.988 | locus YNL322C, strain KRE1 (second series), hits give low values 0.951 | locus YNR049C, strain mso1, hits give low values 0.967 | locus YOR001W, strain rrp6, hits give low values 0.998 | locus YOR070C, strain gyp1, hits give low values 0.999 | locus YOR080W, strain dia2, hits give low values 0.994 | locus YOR083W, strain WHI5, hits give low values 0.981 | locus YOR106W, strain vam3, hits give low values 1.01 | locus YOR265W, strain rbl2, hits give low values 0.973 | locus YOR270C, strain vph1, hits give low values 1.02 | locus YOR290C, strain snf2, hits give low values 0.98 | locus YPL051W, strain arl3, hits give low values 0.996 | locus YPL078C, strain atp4, hits give low values 1.01 | locus YPL106C, strain sse1, hits give low values 0.929 | locus YPL240C, strain hsp82, hits give low values 0.976

O=C(N/N=C\C=C\c1ccccc1)c1ccccc1-n1cccc1
inactive: locus YAL013W, strain DEP1, hits give low values 0.96 | locus YBR229C, strain ROT2, hits give low values 0.979 | locus YDL101C, strain DUN1, hits give low values 0.993 | locus YDR150W, strain NUM1, hits give low values 0.996 | locus YEL061C, strain CIN8, hits give low values 1 | locus YGR078C, strain PAC10, hits give low values 0.988 | locus YHR030C, strain SLT2, hits give low values 0.925 | locus YHR087W, strain rtc3, hits give low values 0.93 | [1] 0.976 | locus YJR043C, strain POL32, hits give low values 1.01 | locus YJR075W, strain HOC1, hits give low values 0.997 | locus YLR039C, strain RIC1, hits give low values 0.87 | locus YLR058C, strain SHM2 (second series), hits give low values 0.97 | locus YLR085C, strain ARP6, hits give low values 0.836 | locus YLR262C, strain YPT6, hits give low values 0.833 | locus YML094W, strain GIM5, hits give low values 0.939 | locus YMR219W, strain ESC1, hits give low values 0.99 | locus YMR263W, strain SAP30, hits give low values 0.973 | locus YMR307W, strain GAS1, hits give low values 0.713 | locus YNL128W, strain TEP1, hits give low values 0.987 | locus YNL153C, strain GIM3, hits give low values 1 | locus YNL298W, strain CLA4 (second series), hits give low values 0.928 | locus YNL322C, strain KRE1, hits give low values 0.996 | locus YNR030W, strain Alg12, hits give low values 0.906 | locus YPL055C, strain LGE1, hits give low values 0.899 | locus YPL241C, strain CIN2, hits give low values 0.948 | locus YPR135W, strain CTF4, hits give low values 0.795
